Consider 14 compounds from PubChem BioAssay.

Assay [1] in a line: inhibitors of TNFa-induced NFkB p65 translocation, primary screen, imaging, HUVEC, MLSMR starter and 10KST1 sets (AID 438).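 Further: compound added about 3h40 before a 20 min TNFalpha stimulation.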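 On inhibition: signal is the nuclear over cytoplasmic p65 intensity ratio per well.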 As to conditions: HUVEC TNFa-induced p65 nuclear translocation; cell count: measured here: nuclei count (cytotoxicity indicator), at 2.08 µM; inhibition: at 2 µM, stronger effect = higher value, 0% TNFa-plus-vehicle, 100% no-TNFa wells.
Assay [2] can be described thus: reduction of polyQ htt aggregates in cells – imaging, exon1htt(103Q)mCFP cells, high-content imaging, primary screen (AID 483;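 active means visual image review flags a hit and inhibition of aggregation exceeds 20%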;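 further: compound exposure lasted 3 days before fixation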;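 on nuclei count: percent of the per-plate median nuclei count of sample wells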). To be noted: exon1htt(103Q)mCFP cell line, aggregate imaging, at 2 µM; inhibition of aggregation: stronger effect = higher value; nuclei count: measured here: cell count, toxicity.
Assay [3] in a line: endothelial E-selectin expression blockers – imaging, HUVEC, immunofluorescence, MLSMR starter and 10KST1 sets, primary screen (AID 487;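 active means visually confirmed hit in the image check and inhibition above 20%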;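 on inhibition: signal is fraction of cell area covered by stained E-selectin grains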;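 on nuclei count: 100% = median nuclei count of all wells on the same plate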). To be noted: HUVEC TNFalpha-induced E-selectin immunofluorescence imaging, at 2 µM; inhibition: stronger effect = higher value; nuclei count: measured here: cell number, toxicity.
Assay [4] concerns the target Voltage-gated potassium channel subunit beta-2 (Rattus norvegicus) (UniProt P62483). Description: inhibitors of rat Kvbeta2 reductase activity – biochemical, NADPH fluorescence, primary screen (AID 622;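 active means fluorescence slope higher than the sample average by over 3 SD, cut at about -0.22 in these data, passing the limit was not always enough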;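 further: slope of raw intensity against log time taken from 70 to 1610 s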). As to conditions: recombinant KvBeta, 4-cyanobenzaldehyde reduction, at 10 µM, stronger effect = higher value.
Assay [5] has the same target. The assay can be described thus: enhancers of rat Kvbeta2 NADPH turnover – biochemical, NADPH fluorescence, primary screen (AID 623;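 active means NADPH fluorescence slope more negative than the mean of all samples by about 3 SD, 99.7% confidence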;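 further: fluorescence intensity change per second fitted from 20 to 320 s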). As to conditions: Recombinant KvBeta, NADPH fluorescence decrease slope, 10 min; at 10 µM; stronger effect = lower value.
In assay [6] the target is Alpha-2C adrenergic receptor (Homo sapiens) (UniProt P18825). The assay can be described thus: compounds altering alpha2C-coupled GIRK flux – cell-based, HEK293 alpha2C/GIRK1/2, thallium flux, primary screen (AID 624;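 active means fluorescence slope after compound addition differing from the mean of all screened samples at 99.7% confidence, in either direction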;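 further: slope of fluorescence ratio to pre-addition baseline per second over 15 to 24 s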). To be noted: thallium flux BTC fluorescence, at 10 µM, actives lie on both sides.
Assay [7] in a line: blockers of RIG-like receptor reporter activation – cell-based, Sendai virus stimulus, luciferase, 10K MLSCN set, TLR/RLR signaling modifier project, primary screen (AID 602276;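 active means inhibition at or above 50% at 10 µM; inactive means inhibition below 50%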;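 further: firefly luciferase from ISG56 promoter only with Renilla not read in this screen; 0% = Sendai virus plus DMSO and 100% = medium plus DMSO without virus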). As to conditions: HEK293 RL24 IRF3 luciferase reporter, at 10 µM, stronger effect = higher value. Background: In a reporter assay the amount or activity of a reporter protein is the signal.
Assay [8] can be described thus: TLR3 IRF3 reporter activation blockers – cell-based, poly I:C stimulus, luciferase, 10K MLSCN set, primary screen (AID 602277;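 active means inhibition of the reporter signal at or above 50%; inactive means inhibition below 50%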). To be noted: HEK293-TLR3 RL24 IRF3 luciferase reporter, at 10 µM, stronger effect = higher value.

Activity calls are given as the source filed them.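 How the source made its calls, unless noted: active means inhibition above 20% together with a positive visual image hit; inconclusive means visual image hit but inhibition not above 20%; inactive means no visual image hit.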

Voltage-gated potassium channel subunit beta-2 (Rattus norvegicus), sequence (P62483 whole entry, looked up): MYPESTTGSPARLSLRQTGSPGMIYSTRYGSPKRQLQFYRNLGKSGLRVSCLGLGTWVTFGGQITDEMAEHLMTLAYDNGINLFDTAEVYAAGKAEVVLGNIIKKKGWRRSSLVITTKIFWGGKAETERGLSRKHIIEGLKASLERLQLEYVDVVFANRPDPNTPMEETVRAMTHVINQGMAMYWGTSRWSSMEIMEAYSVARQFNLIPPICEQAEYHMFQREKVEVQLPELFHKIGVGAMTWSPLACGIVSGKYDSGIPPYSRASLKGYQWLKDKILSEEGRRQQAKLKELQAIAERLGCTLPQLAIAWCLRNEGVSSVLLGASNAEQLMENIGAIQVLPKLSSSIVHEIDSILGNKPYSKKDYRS
Alpha-2C adrenergic receptor (Homo sapiens), sequence (P18825 whole entry, looked up): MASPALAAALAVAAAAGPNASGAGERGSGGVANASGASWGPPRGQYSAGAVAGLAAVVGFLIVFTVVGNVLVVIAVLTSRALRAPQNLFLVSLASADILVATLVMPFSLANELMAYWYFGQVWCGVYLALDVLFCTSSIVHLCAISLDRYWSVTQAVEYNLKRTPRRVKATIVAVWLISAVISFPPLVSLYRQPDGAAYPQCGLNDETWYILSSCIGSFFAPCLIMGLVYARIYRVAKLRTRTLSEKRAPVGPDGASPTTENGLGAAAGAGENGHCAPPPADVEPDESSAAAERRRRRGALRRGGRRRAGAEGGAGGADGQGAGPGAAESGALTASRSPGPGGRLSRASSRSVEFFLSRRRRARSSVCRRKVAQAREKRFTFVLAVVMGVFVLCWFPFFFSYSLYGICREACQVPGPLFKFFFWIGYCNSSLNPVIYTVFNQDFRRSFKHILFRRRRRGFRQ

Turning to `CCOc1ccc(NC(=O)CSc2nc3cccnc3n2CC)cc1`, in assay [1], the cell count worked out at 579. The inhibition (usually the relative decrease from the control value, in per cent) in assay [1] is -15.8% (inactive); in assay [3], -54.8% (inactive); in assay [7], 12.5% (inactive); in assay [8], 25.8% (inactive). The inhibition of aggregation in assay [2] was -26.9% (inactive). The nuclei count amounted to 92.3% in assay [2] and 102% in assay [3]. In assay [4], the fluorescence slope was -0.487 (inactive). In addition, in assay [5], the NADPH fluorescence slope was -2.4e-05 (inactive). Besides, in assay [6], the slope is 0.00547 (inactive).

As to `CCn1nc(C(=O)OCC(=O)N2CCc3ccccc32)c2ccccc2c1=O`, the cell count in assay [1] is 301. Further, the inhibition in assay [1] is -8.8% (inactive); in assay [3] it was 25.7% (inactive); in assay [7], -3.24% (inactive); in assay [8], 13.2% (inactive). Moreover, the inhibition of aggregation in assay [2] was 4.1% (inactive). Also, the nuclei count in assay [2] came out at 68.3%; in assay [3], 96.8%. Also, in assay [4], the fluorescence slope is -0.297 (inactive). Besides, the NADPH fluorescence slope in assay [5] is 2.7e-05 (inactive). The slope in assay [6] is 0.00506 (inactive).

With `C/C(N)=C(/C#N)C(=O)CSc1nnc(Nc2cccc(C)c2)s1`, the cell count in assay [1] is 451. The inhibition in assay [1] is 2.9% (inactive); in assay [3], -79.4% (inactive); in assay [7], -7.88% (inactive); in assay [8] it was -32.1% (inactive). Also, in assay [2], the inhibition of aggregation is 5.1% (inactive). The nuclei count is 101% in assay [2] and 130% in assay [3]. In assay [4], the fluorescence slope was -0.492 (inactive). In assay [5], the NADPH fluorescence slope is -3.5e-05 (inactive). Further, the slope in assay [6] was 0.00453 (inactive).

On to `CCCCc1n[nH]c2c1C(=O)CC(C)(C)C2`, for which the cell count in assay [1] came to 712. In addition, the inhibition was -28.4% (inactive) in assay [1], -75.3% (inactive) in assay [3], 3.68% (inactive) in assay [7] and 19.2% (inactive) in assay [8]. Also, the inhibition of aggregation in assay [2] was 3.8% (inactive). Moreover, the figures for the nuclei count in assay [2] and in assay [3] were 113% and 120%, respectively. In addition, the fluorescence slope in assay [4] is -0.449 (inactive). Further, in assay [5], the NADPH fluorescence slope was -4.7e-05 (inactive). Besides, the slope in assay [6] was 0.00506 (inactive).

For `CCOc1cc(C(=O)N(C)Cc2cc3cc(OC)ccc3[nH]c2=O)cc(OCC)c1OCC`, the cell count in assay [1] was found to be 394. Moreover, the inhibition was 4% (inactive) in assay [1], -174% (inactive) in assay [3], 15.8% (inactive) in assay [7] and 18.6% (inactive) in assay [8]. Further, the inhibition of aggregation in assay [2] is 18.6% (inactive). For the same compound, the nuclei count in assay [2] was 83.8%; in assay [3], 211%. For the same compound, in assay [4], the fluorescence slope was -0.207 (inactive). The NADPH fluorescence slope in assay [5] was -1.5e-05 (inactive). In assay [6], the slope is 0.00515 (inactive).

Consider `COC(=O)CCC(=O)Nc1cccc(Cl)c1`, for which the cell count in assay [1] came to 205. For the same compound, the inhibition in assay [1] is 42.5% (active); in assay [3], -12.1% (inactive); in assay [7], 3.5% (inactive); in assay [8] it was 17.1% (inactive). Moreover, the inhibition of aggregation in assay [2] is 5% (inactive). The nuclei count in assay [2] amounted to 99.2%; in assay [3], 94.4%. For the same compound, in assay [4], the fluorescence slope was -0.593 (inactive). The NADPH fluorescence slope in assay [5] was -3.8e-05 (inactive). In assay [6], the slope is 0.00629 (inactive).

Turning to `CN(C)/C=N/c1ncnc2c1cnn2-c1ccc(C(F)(F)F)cn1`, the cell count in assay [1] came to 565. Also, the inhibition in assay [1] is -0.9% (inactive); in assay [3], 21% (inactive); in assay [7] it was -45.2% (inactive); in assay [8], -118% (inactive). In addition, the inhibition of aggregation in assay [2] was -3.8% (inactive). Further, the nuclei count in assay [2] is 110%; in assay [3], 114%. In assay [4], the fluorescence slope is -0.583 (inactive). Further, the NADPH fluorescence slope in assay [5] was -4.6e-05 (inactive). The slope in assay [6] was 0.0102 (inactive).

In the case of `Cc1cccn2c(=O)c3cc(C(=O)NC4CCCC4)c(=N)n(C4CCCC4)c3nc12`, the cell count in assay [1] was 786. Also, the inhibition in assay [1] was 2.4% (inactive); in assay [3], -189% (inactive); in assay [7], 17.5% (inactive); in assay [8], 32.7% (inactive). In addition, in assay [2], the inhibition of aggregation was -58% (inactive). The results for the nuclei count in assay [2] and in assay [3] were 107% and 126%, respectively. Also, in assay [4], the fluorescence slope was -0.0946 (inactive). Also, the NADPH fluorescence slope in assay [5] was -1.1e-05 (inactive). Further, the slope in assay [6] is 0.00161 (inactive).

As to `CCOC(=O)c1[nH]c(CSc2nnc(-c3ccncc3)n2CCOC)c(C(=O)OCC)c1C`, the cell count in assay [1] was found to be 368. For the same compound, the inhibition in assay [1] was 1.1% (inactive); in assay [3], -89.1% (inactive); in assay [7], 8.8% (inactive); in assay [8], 11.1% (inactive). In assay [2], the inhibition of aggregation was -5.7% (inactive). Also, the nuclei count is 107% in assay [2] and 127% in assay [3]. The fluorescence slope in assay [4] is -0.486 (inactive). Moreover, in assay [5], the NADPH fluorescence slope is 1.9e-05 (inactive). The slope in assay [6] was 0.00635 (inactive).

Regarding `CCCCn1c(NC(=O)CC)c(C#N)c2nc3ccccc3nc21`, the cell count in assay [1] amounted to 273. For the same compound, the inhibition was -0.9% (inactive) in assay [1], 45.9% (inactive) in assay [3], 16.1% (inactive) in assay [7] and 9.45% (inactive) in assay [8]. Also, the inhibition of aggregation in assay [2] is 31.7% (inactive). In addition, the nuclei count came out at 80.6% in assay [2] and 64.7% in assay [3]. In addition, the fluorescence slope in assay [4] is -0.0219 (inactive). The NADPH fluorescence slope in assay [5] is -1.3e-05 (inactive). Moreover, the slope in assay [6] is 0.00421 (inactive).

For the compound `CCN(c1c(C)n(C)n(-c2ccccc2)c1=O)S(C)(=O)=O`, the cell count in assay [1] came out at 614. In addition, the inhibition is 11.6% (inactive) in assay [1], -98.2% (inactive) in assay [3], 23.1% (inactive) in assay [7] and 24.6% (inactive) in assay [8]. For the same compound, in assay [2], the inhibition of aggregation is 3.3% (inactive). The nuclei count amounted to 104% in assay [2] and 145% in assay [3]. Also, in assay [4], the fluorescence slope is -0.58 (inactive). For the same compound, the NADPH fluorescence slope in assay [5] is -3.6e-05 (inactive). For the same compound, in assay [6], the slope is 0.00621 (inactive).

Take `COC(=O)C(C)NC(=O)C12CC3CC(CC(C3)C1)C2` (centres undefined): the cell count in assay [1] stood at 512. Besides, the inhibition is -5.8% (inactive) in assay [1], -31% (inactive) in assay [3], -0.739% (inactive) in assay [7] and 23% (inactive) in assay [8]. Further, the inhibition of aggregation in assay [2] is 13.2% (inactive). Further, the nuclei count in assay [2] came out at 103%; in assay [3], 124%. Further, the fluorescence slope in assay [4] was -0.321 (inactive). Also, the NADPH fluorescence slope in assay [5] was -2.1e-05 (inactive). Moreover, the slope in assay [6] is 0.0064 (inactive).

Take `COc1ccc(C(C(C(=O)c2ccco2)N2CCOCC2)N2CCOCC2)cc1` (centres undefined): in assay [1], the cell count worked out at 534. In addition, the inhibition in assay [1] is 5.4% (inactive); in assay [3], 57.2% (inactive); in assay [7] it was 2.32% (inactive); in assay [8], -5.02% (inactive). The inhibition of aggregation in assay [2] was 2.2% (inactive). The figures for the nuclei count in assay [2] and in assay [3] were 87.8% and 91.5%, respectively. Moreover, in assay [4], the fluorescence slope is -0.401 (inactive). Also, the NADPH fluorescence slope in assay [5] is 1.7e-05 (inactive). Further, the slope in assay [6] was 0.0056 (inactive).

In the case of `COc1ccc(-n2nnnc2SCC(=O)c2ccc(O)c(O)c2)cc1`, the cell count in assay [1] is 344. The inhibition in assay [1] is -6.5% (inactive); in assay [3], -74.4% (inactive); in assay [7], 13.7% (inactive); in assay [8], 16.9% (inactive). For the same compound, in assay [2], the inhibition of aggregation is 20.5% (inactive). Also, the nuclei count in assay [2] was found to be 91.8%; in assay [3], 112%. The fluorescence slope in assay [4] is -0.487 (inactive). Further, in assay [5], the NADPH fluorescence slope is -0.000117 (inactive). The slope in assay [6] was 0.00395 (inactive).
